According to PubChem BioAssay (Tox21):
Several values for one entry are separate records, joined by “and”; a condition that tells them apart may be missing. Equal entries are not always repeated. Records with an inconclusive call do not appear. More than one record can exist for a structure, and the calls need not agree. Activity calls are given as the source filed them. Unless noted, calls follow the shape of the dose curve; as a rule, active = well fitted curve in the direction sought with a large enough effect in the repeat runs; inconclusive = weak or mixed curves; inactive = no such curve, though single readings can be large; an effect the other way counts as inactive or inconclusive.

How the values were obtained:
[1] = molecular target: Luciferin 4-monooxygenase (Photinus pyralis) (UniProt P08659); assay: qHTS assay to identify small molecule inhibitors of firefly luciferase (AID 1224835); also: nearly all actives have a fitted effect of over 25% in size; also: potency is read from the fitted curve at half-maximal effect
In short: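 Quantitative HTS format; KM concentrations of both substrates. Purified P. pyralis FLuc activity quantified from luminescence images.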

[2] = qHTS assay to identify small molecule agonists of the constitutive androstane receptor (CAR) signaling pathway - cell viability counter screen (AID 1224836); also: series mostly up to about 92 µM; nearly all actives have a fitted effect of over 45% in size
In short: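 Fluorescence from CellTiter-Fluor indicates live cells after 23 h exposure. The human hepatoma line expresses hCAR and a CYP2B6-2.2kb reporter. Incubation medium contains 0.75 uM PK11195 (final).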

[3] = qHTS assay to identify small molecule antagonists of the constitutive androstane receptor (CAR) signaling pathway - cell viability counter screen (AID 1224837); also: series mostly up to about 92 µM; nearly all actives have a fitted effect of over 45% in size
In short: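 Cytotoxicity counter-screen: CellTiter-Fluor fluorescence after 23 h compound exposure (15-point qHTS) in double-stable HepG2-CYP2B6-hCAR cells, with 50 nM CITCO added.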

[4] = molecular target: Nuclear receptor subfamily 1 group I member 3 (Homo sapiens) (UniProt Q14994); assay: qHTS assay to identify small molecule agonists of the constitutive androstane receptor (CAR) signaling pathway (AID 1224839); also: nearly all actives have a fitted effect of over 15% in size; also: potency is read from the fitted curve at half-maximal effect
In short: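 Stable hCAR/CYP2B6-2.2kb HepG2 line in DMEM with 10% FBS; compounds (15 concentrations) and 0.75 uM PK11195 final, 24 h at 37 C/5% CO2, then ONE-Glo luminescence after 30 min.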

[5] = qHTS assay to identify small molecule antagonists of the estrogen related receptor signaling pathway with the pleiotropic PPARgamma coactivator (PGC) from Tox21 10K library - cell viability counter screen (AID 1224840; active = well fitted cell-killing curve with a large enough effect in the repeat runs, not every such curve was filed as active; also: nearly all actives have a fitted effect of over 40% in size; also: potency is read from the fitted curve at half-maximal effect)
In short: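 Counter-screen for cytotoxicity: after 17.5 h compound exposure at 37 C, CellTiter-Fluor reagent added to PGC/ERR cells for 30 min and fluorescence read. Cells were seeded at 2,000 per well 6 h before dosing.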

[6] = molecular target: Thyrotropin receptor (Homo sapiens) (UniProt P16473); assay: qHTS assay to identify small molecule agonists of the thyroid stimulating hormone receptor (TSHR) signaling pathway (AID 1224843; calls by dose curve; also: nearly all actives have a fitted effect of over 45% in size)
In short: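 Using 15 concentrations per compound in triplicate, cAMP production was monitored in TSHR-HEK293 cells after 30 min compound incubation at RT; HTRF reagents followed, with fluorescence intensity recorded after 1 h.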

[7] = qHTS assay to identify small molecule agonists of the hypoxia (HIF-1) signaling pathway - cell viability counter screen (AID 1224844; calls by dose curve; also: nearly all actives have a fitted effect of over 50% in size; also: potency is read from the fitted curve at half-maximal effect)
In short: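 Cytotoxicity measured by CellTiter-Glo ATP luminescence in the wells also read for beta-lactamase signal. Cells were HRE-bla ME-180 (2,000/well, 0.5% dialyzed FBS), exposed to compounds for 17 h at 37C.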

[8] = qHTS assay to identify small molecule antagonists of the estrogen related receptor signaling pathway with the pleiotropic PPARgamma coactivator (PGC) from Tox21 10K library (AID 1224841; call rule not given here; also: actives are mostly falling curves and most rising ones were filed inactive; nearly all actives have a fitted effect of over 50% in size; also: potency is read from the fitted curve at half-maximal effect)
In short: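 Luminescence (One-Glo, 30 min at room temperature) after 18 h compound treatment at 37 C of PGC/ERR reporter cells plated at 2,000 cells/well and settled 6 h beforehand.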

[9] = qHTS assay to identify small molecule agonists of the estrogen related receptor signaling pathway with the pleiotropic PPARgamma coactivator (PGC) from Tox21 10K library (AID 1224842); also: nearly all actives have a fitted effect of over 15% in size; also: potency is read from the fitted curve at half-maximal effect
In short: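 PGC/ERR reporter cells (NTP line) were seeded 2,000 per well, rested 6 h at 37 C/5% CO2, then pin-dosed with compounds in DMSO for 18 h at 37 C; luciferase read by One-Glo luminescence after 30 min at room temperature.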

[10] = molecular target: Nuclear receptor subfamily 1 group I member 3 (Homo sapiens) (UniProt Q14994); assay: qHTS assay to identify small molecule antagonists of the constitutive androstane receptor (CAR) signaling pathway (AID 1224838);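 also: HepG2 cells stably expressing hCAR with CYP2B6 luciferase reporter stimulated by CITCO; nearly all actives have a fitted effect of over 40% in size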; also: potency is read from the fitted curve at half-maximal effect
In short: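 Antagonism measured as luciferase signal (ONE-Glo, 30 min, room temperature) in CAR-stimulated cells: HepG2-CYP2B6-hCAR double-stable line exposed 24 hr at 37 C to compound in a 15-point series plus 50 nM CITCO.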

Measured: Potency

Sequence of Thyrotropin receptor (Homo sapiens) (P16473 whole entry, looked up): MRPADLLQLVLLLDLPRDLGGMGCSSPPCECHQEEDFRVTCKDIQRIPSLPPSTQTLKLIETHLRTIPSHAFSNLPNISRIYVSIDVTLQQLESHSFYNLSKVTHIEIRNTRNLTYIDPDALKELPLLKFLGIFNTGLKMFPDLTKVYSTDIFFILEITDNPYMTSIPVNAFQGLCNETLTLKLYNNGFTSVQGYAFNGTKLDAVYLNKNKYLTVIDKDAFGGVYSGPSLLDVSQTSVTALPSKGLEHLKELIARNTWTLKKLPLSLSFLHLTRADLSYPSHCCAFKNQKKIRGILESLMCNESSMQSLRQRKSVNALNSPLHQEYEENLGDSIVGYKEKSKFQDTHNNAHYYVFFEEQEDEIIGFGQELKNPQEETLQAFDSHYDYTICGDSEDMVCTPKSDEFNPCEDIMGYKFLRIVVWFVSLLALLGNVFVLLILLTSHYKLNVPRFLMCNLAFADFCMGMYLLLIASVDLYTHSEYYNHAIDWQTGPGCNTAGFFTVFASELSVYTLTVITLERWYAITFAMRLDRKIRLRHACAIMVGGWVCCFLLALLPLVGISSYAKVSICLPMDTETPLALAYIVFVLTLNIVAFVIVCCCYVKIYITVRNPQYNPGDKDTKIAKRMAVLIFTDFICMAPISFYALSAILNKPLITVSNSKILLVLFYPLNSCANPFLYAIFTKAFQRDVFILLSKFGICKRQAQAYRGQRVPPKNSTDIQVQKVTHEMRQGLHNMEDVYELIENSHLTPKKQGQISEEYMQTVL
Sequence of Nuclear receptor subfamily 1 group I member 3 (Homo sapiens) (Q14994 whole entry, looked up): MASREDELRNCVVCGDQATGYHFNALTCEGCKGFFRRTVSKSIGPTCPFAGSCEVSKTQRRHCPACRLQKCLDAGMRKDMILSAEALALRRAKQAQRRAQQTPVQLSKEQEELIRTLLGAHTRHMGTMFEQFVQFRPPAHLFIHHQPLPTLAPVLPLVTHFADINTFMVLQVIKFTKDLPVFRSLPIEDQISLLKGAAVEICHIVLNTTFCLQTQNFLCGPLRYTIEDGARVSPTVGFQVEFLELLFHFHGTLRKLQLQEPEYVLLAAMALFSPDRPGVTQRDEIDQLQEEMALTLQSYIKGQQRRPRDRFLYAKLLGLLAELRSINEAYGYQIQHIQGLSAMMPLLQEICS
Sequence of Luciferin 4-monooxygenase (Photinus pyralis) (P08659 whole entry, looked up): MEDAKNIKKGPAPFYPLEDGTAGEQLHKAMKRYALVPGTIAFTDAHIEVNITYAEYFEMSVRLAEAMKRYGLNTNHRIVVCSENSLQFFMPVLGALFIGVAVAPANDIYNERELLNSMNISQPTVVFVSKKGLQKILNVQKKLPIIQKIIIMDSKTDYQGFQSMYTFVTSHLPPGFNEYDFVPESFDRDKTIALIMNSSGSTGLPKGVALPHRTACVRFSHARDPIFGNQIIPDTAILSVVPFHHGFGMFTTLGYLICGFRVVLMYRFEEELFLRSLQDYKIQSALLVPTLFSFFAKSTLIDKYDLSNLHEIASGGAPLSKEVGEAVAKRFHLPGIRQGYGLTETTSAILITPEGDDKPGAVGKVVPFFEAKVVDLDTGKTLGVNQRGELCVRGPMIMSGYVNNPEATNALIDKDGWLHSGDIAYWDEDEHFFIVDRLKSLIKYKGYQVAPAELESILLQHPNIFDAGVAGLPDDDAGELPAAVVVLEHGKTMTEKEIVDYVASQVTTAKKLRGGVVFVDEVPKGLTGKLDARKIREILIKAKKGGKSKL

CCCCCCC(C)(C)S
not listed: [8] | [9] | [10]
inactive: all other assays above

CCC(=O)O
inactive: [1] | [2] | [3] | [5] | [7]

NCCc1ccc(O)c(O)c1
inactive: [1] | [2] | [5] | [7]

Cc1ccc(N)c(S(=O)(=O)O)c1
inactive: [1] | [2] | [3] | [5] | [6] | [7]

CC(C)NCC(O)COc1cccc2ccccc12 (stereo not drawn)
inactive: [3] | [4] | [5] | [7]

COC(=O)c1ccccc1O
21.7 µM (active) and inactive: [9]
63.5 µM (active) and inactive: [1]
not listed: [4] | [10]
inactive: all other assays above

COC(=O)c1ccc(C(=O)OC)cc1
24.7 µM (active) and inactive: [5]
6.95 µM (active) and inactive: [10]
inactive: [4] | [6]
4.96 µM (active) and inactive: [7]
32.1 µM (active) and inactive: [1]

CC(C)Cc1ccccc1
inactive: [1] | [2] | [3] | [5] | [6] | [7]

O=C1N=C(O)CN1/N=C/c1ccc(-c2ccc([N+](=O)[O-])cc2)o1
48.6 µM (active) and inactive: [5]
inactive: [3] | [4] | [6] | [7]

C=C(C)C(=O)OCCC[Si](OC)(OC)OC
inactive: [1] | [2] | [3] | [5] | [6] | [7]

OCCOCCOCCOCCO
inactive: [1] | [2] | [3] | [5] | [6] | [7]

CCCCCCCCCCCCN
inactive: [1] | [10] | [4] | [6] | [7]
inactive and 12.2 µM (active): [5]

Oc1ccc2ccccc2c1
inactive: [2] | [3] | [5] | [6]
active: [7] 35.5 µM

NS(=O)(=O)c1cc2c(cc1Cl)NC=NS2(=O)=O
inactive: [1] | [2] | [3] | [5] | [6] | [7]

S=c1nc[nH]c2nc[nH]c12
inactive: [1] | [2] | [4] | [5] | [6] | [7]

CC1=CC[C@H]2C[C@@H]1C2(C)C
inactive: [1] | [2] | [3] | [5] | [6] | [7]

Nc1cc(-c2ccncc2)c[nH]c1=O
not listed: [4] | [10]
inactive: all other assays above

COC(=O)Nc1nc2ccc(Sc3ccccc3)cc2[nH]1
active: [4] 4.33 µM
not listed: [1] | [8] | [9]
inactive: all other assays above

CC#C[C@]1(O)CC[C@H]2[C@@H]3CCC4=CC(=O)CCC4=C3[C@@H](c3ccc(N(C)C)cc3)C[C@@]21C
active: [8] 21.7 µM and 29.8 µM
not listed: [2] | [3]
inactive: all other assays above

CC(C)n1c(/C=C/[C@@H](O)C[C@@H](O)CC(=O)O)c(-c2ccc(F)cc2)c2ccccc21
inactive: [2] | [3] | [5] | [7]

CC(C)(C)C1CCC(O)CC1 (stereo not drawn)
not listed: [1] | [8] | [9]
inactive: all other assays above

Clc1cc(Cl)c(Cl)cc1Cl
not listed: [4] | [6] | [10]
inactive: all other assays above

CC(C)(C)C(=O)C1C(=O)c2ccccc2C1=O
inactive: [10] | [6] | [7]
48.1 µM (active) and inactive: [5]
active: [1] 31.4 µM

O=C(Oc1ccccc1)c1ccc(O)cc1
inactive: [2] | [3] | [5] | [6] | [7]
active: [1] 35.8 µM and 35.6 µM

Cc1cc(O)cc(C)c1Cl
inactive: [1] | [2] | [3] | [5] | [6] | [7]

CCCCC(CC)COC(=O)CCCCCCCC(=O)OCC(CC)CCCC (stereo not drawn)
24.3 µM (active) and inactive: [10] | [8]
8.63 µM (active) and inactive: [5]
not listed: [2] | [3]
inactive: all other assays above

C=C(C)C(=O)OCCCCCC
inactive: [1] | [2] | [3] | [5] | [6] | [7]

COCC(=O)O
inactive: [1] | [2] | [3] | [5] | [6] | [7]

NC(=O)NNc1ccccc1
inactive: [2] | [3] | [4] | [5] | [6] | [7]

Nc1c(S(=O)(=O)O)cc(Br)c2c1C(=O)c1ccccc1C2=O
inactive: [5] | [6] | [7]
active: [1] 35.6 µM

O=S(=O)(O)c1cc(S(=O)(=O)O)c2c(N=Nc3ccccc3)c(O)ccc2c1
inactive: [1] | [10] | [4] | [6] | [7]

CCCCCCCCCC(=O)O
not listed: [1] | [4] | [10]
inactive: all other assays above

O=[N+]([O-])c1cc(N(CCO)CCO)ccc1NCCO
inactive: [3] | [5] | [7]
active: [1] 28.2 µM and 39.9 µM

O=C(c1cc(O)c(O)c(O)c1)c1ccc(O)c(O)c1O
not listed: [1] | [6] | [10]
inactive: all other assays above
